# Screening data: PubChem, several laboratories
# SKN-1 block – inhibitors of C. elegans SKN-1 | C. elegans VP596 Pgst-4::GFP/RFP ratio, acrylamide-induced, 24 h | inhibition, % at 21.8 µM | 360,000 tested, 0.49% active;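 active = interference check ratio from 0.5 to 1.5 plus GFP to RFP signal ratio inhibition reaching or exceeding a fixed threshold, cut at about 30% in these data, passing the limit was not always enough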
# ABCB6 inh 2 – human ABCB6 transporter inhibition; K562-ABCB6 porphyrin accumulation, flow cytometry, 1 h; stronger effect = lower value; fluorescence ratio to DMSO, % at 10 µM; 360,000 tested, 0.19% active; AID 602162;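 active = fluorescence ratio to DMSO below 75%, the collection mean minus 3 SD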;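 also: signal is porphyrin accumulated inside mitochondria; 100% equals median channel fluorescence of DMSO control wells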
# Platelet DG rel – platelet dense granule release activity; inhibition, %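 (compounds screened at 7.5 µM in platelet-rich plasma)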; 300,000 tested, 0.22% active; human platelet-rich plasma, SFLLRN dense granule ATP release, luminescence; AID 1663;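 active = mean replicate score, as percent of positive control, at or above 50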
# VLA-4 inh – inhibition in a human VLA-4 binding assay; inhibition, % (about 7 µM as worked out from the volumes in the protocol); 330,000 tested, 0.2% active; VLA-4 expressing cells, ligand binding flow cytometry; AID 2557; in the data active = inhibition above about 50%
# CR mimetic SO – lowers age-related superoxide in aged yeast cells; 330,000 tested, 0.18% active; S. cerevisiae aged cells, superoxide DHE fluorescence; stronger effect = lower value; superoxide response (% of plate mean), % at 10 µM; AID 2690;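 active = superoxide response under a set limit, about three screen SD below normal, cut at about 65% in these data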;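 also: yeast aged for seven days with compound at 30 °C before DHE staining; 100% = average MFI of all compound-treated wells on the plate with controls excluded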
# ABCB6 inh CP1 – blocks the human ABCB6 transporter. shares compounds with ABCB6 inh 2. K562-ABCB6 porphyrin accumulation, flow cytometry, 1 h; stronger effect = lower value. ratio response (% of DMSO), % at 10 µM. 700 tested, under 10 active. AID 602430;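 active = repeat-averaged ratio response below 75% of DMSO, the collection mean minus 3 SD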;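 also: median porphyrin fluorescence at 575 nm with 488 nm excitation from mitochondria; lower ratio means less porphyrin signal so ABCB6 inhibition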
# * = called active by the depositor; x = not tested or not shown. Rows were chosen to be rich in hits. Some 1.2% of all compounds tested hit in one or more screens of this group.
SMILES,SKN-1 block,ABCB6 inh 2,Platelet DG rel,VLA-4 inh,CR mimetic SO,ABCB6 inh CP1
COc1ccc(C(=O)C(=O)N2CCC(Cc3ccccc3)CC2)cc1OC,3,x,x,x,x,x
O=C(N/N=C/c1ccccc1)C(=O)N/N=C/c1ccccc1,10,102,9,4,105,x
CCCCn1ccnc1C(=O)c1cccc(S(=O)(=O)N2CC(C)CC(C)C2)c1 (stereo unspecified),13,74*,-4,-8,94,97
CN(C)S(=O)(=O)c1ccc(C(=O)NCCC(=O)N2CCCC2)cc1,13,70*,-20,7,108,101
Cc1ccc(NC(=O)Nc2ccon2)cc1,18,10*,7,x,x,99
COC(=O)C(NC(=O)CCc1nnc2ccc(N3CCC(C)CC3)nn12)C(C)C (stereo unspecified),5,97,15,1,101,117
O=C(COc1ccccc1)NC1CCSC1=O (stereo unspecified),-1,95,-4,0,113,x
CC1(C(=O)NS(=O)(=O)c2ccc(C#N)cc2)CCN1C(=O)C1(c2ccc(Cl)cc2)CC1 (stereo unspecified),5,101,x,x,x,100
COc1ccc(C(NC(=O)C2CCN(CCOc3ccc(Cl)cc3Cl)CC2)c2cccs2)cc1 (stereo unspecified),-2,91,x,x,x,x
COc1ccc(NC(=O)CSc2nnc(-c3ccccn3)n2N)c(OC)c1,-6,73*,3,-10,129,102
CC1(C(=O)Nc2cccnc2)Cc2c(-c3cccc(C(F)(F)F)c3)ccnc2O1 (stereo unspecified),13,94,x,x,x,97
CCOC(=O)[C@]12CCC=C1N(Cc1ccc(Cl)cc1Cl)C(=O)[C@H](CC(=O)NCCCOC)C2,5,101,x,x,x,x
COc1cc(C(C[N+](=O)[O-])c2c(C)[nH]c3ccccc23)cc(OC)c1OC (stereo unspecified),-13,74*,-4,9,113,103
CCOC(=O)[C@]12CCC=C1N(Cc1ccc(Cl)cc1Cl)C(=O)[C@H](CC(=O)N1CCOCC1)C2,-3,94,x,x,x,x
Cc1cc(F)cc(-c2cc(C(=O)NCc3ccccn3)[nH]n2)c1,3,103,x,x,x,x
CCOC(=O)c1sc(NC(=O)CCN2C(=O)c3ccccc3C2=O)c(C(=O)OCC)c1C,24,97,-7,6,79,x
N#CCCSCc1ccc(C(=O)O)o1,8,68*,-2,33,90,99
O=C(O)c1ccccc1C(=O)N1CCN(c2cccc(Cl)c2)CC1,3,94,10,9,96,x
O=C(CCc1ccc(S(=O)(=O)N2CCOCC2)cc1)Oc1ccccc1,-2,62*,-4,-5,73,98
COc1ccc(-c2cc(C(=O)Nc3ccc(OC)c(OC)c3)[nH]n2)c(C)c1,22,70*,x,x,x,98
CC1CCN(S(=O)(=O)c2ccc(NC(=O)CN3CCN(c4ccccc4)CC3)cc2)CC1,5,73*,-3,13,94,102
O=C(COc1cccc(C(F)(F)F)c1)Nc1ccc(S(=O)(=O)N2CCCC2)cc1,-1,60*,25,21,98,102
CCN(CC)c1ccc(C(=O)OCC(=O)N(C)Cc2ccccc2)cc1,3,65*,-14,14,103,100
CCOC(=O)CSc1cc(C)c(C#N)c2nc3ccccc3n12,25,105,-4,-28,105,x
NC(=O)c1cccc(-c2ccnc3c2CC(C(=O)NCc2ccccc2)O3)c1 (stereo unspecified),-1,111,x,x,x,x
O=C(CN1C(=O)c2ccccc2C1=O)N1CCCCC1,18,89,-9,-14,90,x
O=C(Nc1ccc([N+](=O)[O-])cc1)c1ccc(S(=O)(=O)N2CCCC2)cc1,-2,73*,0,0,95,100
COc1cc2c(c(OC)c1OC)-c1c(cc(OC)c(OC)c1OC)C[C@H](C)[C@H](C)C2,1,74*,5,15,93,99
O=C1C(C=Nc2ccccc2)=C(O)c2ccccc21,18,71*,34,1,104,97
CCOC(=O)c1ccccc1NC(=O)c1cc(S(=O)(=O)N2CCOCC2)ccc1F,-4,99,-13,2,99,x
